Compound activity: PubChem, several laboratories
Many of the other results were omitted from the sample, so hits are more common in it than they were.
HePTP inhibitor – inhibitors of human HePTP phosphatase | P35236 | inhibition, % at 20 µM | 0.64% of 110,000 active | recombinant HePTP phosphatase activity, OD absorbance; in the data active = inhibition above about 50%;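 note: plate controls were vehicle for no effect and reference inhibitor for full effect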
Calb biofilm kill – kills Candida albicans biofilms; 0.14% of 85,000 active; C. albicans biofilm + clotrimazole, Alamar Blue; inhibition, % at 6 µM;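 active = inhibition above 20%; inactive = inhibition below 20%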;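 note: preformed 24 hr biofilms exposed to compound for 48 hr; 0% = biofilm without compound and 100% = blank killed by clotrimazole plus chlorhexidine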
FXIa mix inh – inhibitors of human coagulation factor XIa, pooled mixtures; P03951; purified FXIa, fluorogenic substrate; inhibition, % at 5 µM; 0.19% of 62,000 active;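 note: each value is inhibition by a whole ten-compound pool holding the compound; 0% = enzyme with no mixture and 100% = wells lacking enzyme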
FXIIa mix inh – inhibitors of human coagulation factor XIIa, pooled mixtures. purified FXIIa, fluorogenic substrate. inhibition, % at 5 µM. P00748. 0.2% of 62,000 active;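 note: 0% = enzyme without compound and 100% = no enzyme blank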
Target sequence (P00748 20-372 limits assumed): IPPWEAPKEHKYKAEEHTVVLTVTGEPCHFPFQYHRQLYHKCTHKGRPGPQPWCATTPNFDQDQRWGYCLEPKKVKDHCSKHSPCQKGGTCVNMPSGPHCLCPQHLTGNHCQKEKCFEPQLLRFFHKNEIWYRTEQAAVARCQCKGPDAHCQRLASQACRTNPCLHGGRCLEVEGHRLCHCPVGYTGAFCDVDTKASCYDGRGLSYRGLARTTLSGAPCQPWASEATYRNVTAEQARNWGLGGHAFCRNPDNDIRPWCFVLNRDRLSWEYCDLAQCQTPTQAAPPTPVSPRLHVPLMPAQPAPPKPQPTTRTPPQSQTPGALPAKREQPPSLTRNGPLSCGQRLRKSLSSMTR
Target sequence (P00748 373-615 limits assumed): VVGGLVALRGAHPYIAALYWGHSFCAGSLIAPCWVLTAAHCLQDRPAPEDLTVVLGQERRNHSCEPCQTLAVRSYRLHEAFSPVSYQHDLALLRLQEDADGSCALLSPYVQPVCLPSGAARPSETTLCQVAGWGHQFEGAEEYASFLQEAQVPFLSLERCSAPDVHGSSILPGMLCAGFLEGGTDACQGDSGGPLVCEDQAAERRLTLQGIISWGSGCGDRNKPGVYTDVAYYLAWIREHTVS
TNAP act DEA – activates human TNAP at intermediate phosphate acceptor concentration; P05186; purified TNAP, CDP-star luminescence, 100 mM DEA, 30 min; stronger effect = higher value; scale: 0 levamisole-inhibited, 1 vehicle-only enzyme; activation factor at 20 µM; 64,000 tested, under 10 active;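 active = activation factor of at least 2 at 20 µM, relative to controls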
D1 mod – D1 dopamine receptor (human) allosteric modulation; AID 641; B-score at 10 µM; HEK293 D1, CRE-luciferase, dopamine EC30 potentiation; actives deviate in either direction; 5.9% of 58,000 active;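 active = luminescence count or its row- and column-corrected plate score outside the 99.7% band of the plate's sample wells, on either side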
D1 mod confirm – confirmation of human D1 dopamine receptor allosteric modulators | shares compounds with D1 mod | HEK293 D1 CRE-luciferase, dopamine EC30 potentiation; stronger effect = higher value | luminescence at 10 µM | 88% of 2,200 active;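 active = luminescence in either of two replicates above the same-plate mean plus 3 SD of the low-dose dopamine control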
D1 ag no DA – secondary test of D1 modulators: activity without dopamine | shares compounds with D1 mod | luminescence at 10 µM | AID 646 | HEK293 D1 CRE-luciferase, luminescence, no dopamine; stronger effect = higher value | 0.8% of 1,900 active; in the data active = luminescence above about 3900
Isoprot counter – alters isoproterenol CRE-luciferase response in HEK293 cells | HEK293 D1 CRE-luciferase, isoproterenol EC30 counter-screen; stronger effect = higher value | AID 647 | 63% of 2,200 active | luminescence at 10 µM | shares compounds with D1 mod;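 active = luminescence in either replicate above plate mean of wells with a partly effective reference agonist dose plus 3 SD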;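 note: isoproterenol raises cAMP through native beta-adrenoceptor Gs so signal bypasses D1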
* hit, by the source's call. Cut-off read from the data, not from the text of the source, unless noted: active = inhibition above about 20% (passing the limit was not always enough); inactive = the rest.

Results for COc1ccc(C2(C(=O)NC(C)C)CCCC2)cc1OC ?
HePTP inhibitor: 4.8; Calb biofilm kill: 1.8; FXIa mix inh: 0.7; FXIIa mix inh: -1.1; TNAP act DEA: 0.9; D1 mod: 0.262

How did OCCCc1nc2n(n1)C(c1ccccc1)C=C(c1ccccc1)N2 (stereo unspecified) do in these assays?
HePTP inhibitor: -7.1; Calb biofilm kill: 2.6; FXIa mix inh: 5.3; FXIIa mix inh: 8.7; TNAP act DEA: 0.9; D1 mod: -0.00429

How did Cc1ccc(CCNS(=O)(=O)c2cnc[nH]2)cc1 do in these assays?
HePTP inhibitor: -1.6; Calb biofilm kill: 5.0; FXIa mix inh: 1.1; FXIIa mix inh: 1.6; TNAP act DEA: 0.9; D1 mod: 3.22*; D1 mod confirm: 6464*; D1 ag no DA: 1552; Isoprot counter: 2536

What do the screens show for `COc1ccc(-c2nnc(SCC(=O)Nc3ncc(C)s3)n2-c2ccccc2)cc1OC`?
HePTP inhibitor: 10.7; Calb biofilm kill: -4.0; FXIa mix inh: -3.5; FXIIa mix inh: 7.1; TNAP act DEA: 0.9; D1 mod: 3.65*; D1 mod confirm: 11512*; D1 ag no DA: 1492; Isoprot counter: 3604*

What do the screens show for `c1ccc2nc3c(nc2c1)c1ccccc1n3CCN1CCOCC1`?
HePTP inhibitor: -10.2; Calb biofilm kill: 2.1; FXIa mix inh: 7.7; FXIIa mix inh: -15.3; TNAP act DEA: 1; D1 mod: 9.48*; D1 mod confirm: 18764*; D1 ag no DA: 1572; Isoprot counter: 4556*

How did Cc1ccc(-c2cc(C(=O)N/N=C/c3cccc([N+](=O)[O-])c3)[nH]n2)cc1 do in these assays?
HePTP inhibitor: 7.9

What do the screens show for `O=C(COC(=O)C1CCN(C(=O)c2ccc(Cl)cc2)CC1)c1ccco1`?
HePTP inhibitor: -3.3; Calb biofilm kill: 4.0; FXIa mix inh: 6.9; FXIIa mix inh: 6.0; TNAP act DEA: 0.9; D1 mod: 0.356

Results for CC(C)c1cc(N2CCN(C(=O)c3ccco3)CC2)n2c(nc3ccccc32)c1C#N ?
HePTP inhibitor: 4.0; Calb biofilm kill: 5.3; FXIa mix inh: -1.4; FXIIa mix inh: 4.4; TNAP act DEA: 1.2; D1 mod: 5.95*; D1 mod confirm: 8868*; Isoprot counter: 3008*

Results for N#Cc1nc(-c2ccc(OCc3ccccc3)cc2)oc1NCc1cccnc1 ?
HePTP inhibitor: 9.8; Calb biofilm kill: 5.8; FXIa mix inh: 22.8; FXIIa mix inh: 2.6; TNAP act DEA: 0.8; D1 mod: 0.00614

What do the screens show for `COC(=O)c1ccc(OCC(O)CN(Cc2ccccc2)Cc2ccccc2)cc1` (stereo unspecified)?
HePTP inhibitor: -7.4

How did C#CCOc1ccc(/C=C2\C(=O)NC(=O)N(c3cc(C)cc(C)c3)C2=O)cc1 do in these assays?
HePTP inhibitor: -7.9

What do the screens show for `O=C(O)CCSCC(=O)Nc1c(C(=O)C2CC2)oc2ccccc12`?
HePTP inhibitor: 4.2; Calb biofilm kill: 7.1; FXIa mix inh: -18.1; FXIIa mix inh: 1.5; TNAP act DEA: 0.9; D1 mod: 8.32*; D1 mod confirm: 14596*; Isoprot counter: 3444*

How did CN1CCN(CN2C(=O)C(=O)c3ccccc32)CC1 do in these assays?
HePTP inhibitor: -17.6

What do the screens show for `CCCN1Cc2cccc(C(=O)NCc3cccs3)c2C1=O`?
HePTP inhibitor: -1.1; FXIa mix inh: 2.0; FXIIa mix inh: 7.0; TNAP act DEA: 0.8; D1 mod: 18.2*; D1 mod confirm: 24472*; D1 ag no DA: 1580; Isoprot counter: 5056*

Results for CCOC(=O)c1c(-c2cccs2)csc1NC(C)=O ?
Calb biofilm kill: 8.1

Results for COC(=O)c1nc(N)sc1-c1ccccc1 ?
HePTP inhibitor: -15.0; Calb biofilm kill: 11.4; FXIa mix inh: 4.1; FXIIa mix inh: 2.5; TNAP act DEA: 0.9; D1 mod: 11.5*; D1 mod confirm: 21800*; D1 ag no DA: 1648; Isoprot counter: 3496*
